Screens: PubChem BioAssay, National Center for Advancing Translational Sciences (NCATS)
Hits are enriched below; roughly 10% of the tested compounds scored in any of these assays.
BAZ2B block = qHTS Assay for Inhibitors of BAZ2B; Bromodomain adjacent to zinc finger domain protein 2B (Homo sapiens), Q9UIF8; AlphaScreen BAZ2B-H3K14Ac peptide displacement; Potency, µM (highest dose often 114 µM), for the others: top-dose activity change, negative = inhibition, actives largely listed as inhibitors; 4.4% of 360,000 active; AID 504333, 2011; further: on the % scale 0 is the no-effect control and ±100 the full control effect; nearly all actives have a fitted effect of over 60% in size
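AlphaScreen displacement of biotin-H3(5-23)K14Ac peptide (50 nM final) from BAZ2B (50 nM final) in PBS pH 7.4, 0.01% Tween-20; complex preformed 30 min RT, then compounds (top 110 uM) 30 min RT, beads 20 min dark.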
G9a block = qHTS Assay for Inhibitors of Histone Lysine Methyltransferase G9a. Histone-lysine N-methyltransferase EHMT2 (Homo sapiens), Q96KQ7. G9a H3K9 monomethylation, AlphaScreen, 2 h. Potency, µM (series often up to 102 µM), for the others: top-dose activity, negative = inhibition, actives largely listed as inhibitors. 8.8% of 350,000 active; further: on the % scale 0 is the no-effect control and ±100 the full control effect; nearly all actives have a fitted effect of over 75% in size
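Step 1: enzyme (final 20 nM) with compound, 15 min RT. Step 2: substrate peptide 500 nM and SAM 20 uM, 2 h RT. Step 3: anti-H3K9me1 antibody and AlphaScreen beads, 10 min, then plate read.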
HP1b binding inh = HTS for Inhibitors of HP1-beta Chromodomain Interactions with Methylated Histone Tails. Chromobox protein homolog 1 (Homo sapiens), P83916. AlphaScreen HP1-beta / biotin-H3K9me3 peptide binding. Potency, µM (doses to about 114 µM), without a hit: top-dose activity change, negative = inhibition, hits mostly inhibitors. 0.56% of 390,000 active; further: nearly all actives have a fitted effect of over 70% in size
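Compound inhibition of the preformed complex between 50 nM HP1-beta and 50 nM biotinylated H3K9me3 peptide was read by AlphaScreen. Buffer was PBS pH 7.4 with 0.01% Tween-20. Incubations ran 30 min at room temperature, with 10 ug/mL donor/acceptor beads.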
JMJD2A Tudor = qHTS Assay for Inhibitors of JMJD2A-Tudor Domain; Potency, µM (top dose mostly 114 µM), inactives show at the top dose activity change, negative = inhibition, actives largely listed as inhibitors; AID 504339, 2011; Lysine-specific demethylase 4A (Homo sapiens), O75164; 4.4% of 390,000 active; AlphaScreen JMJD2A-Tudor / H3K4me3 peptide binding; further: on the % scale 0 is the no-effect control and ±100 the full control effect; nearly all actives have a fitted effect of over 50% in size
Target sequence (O75164 whole entry, looked up, the tested form may be a part): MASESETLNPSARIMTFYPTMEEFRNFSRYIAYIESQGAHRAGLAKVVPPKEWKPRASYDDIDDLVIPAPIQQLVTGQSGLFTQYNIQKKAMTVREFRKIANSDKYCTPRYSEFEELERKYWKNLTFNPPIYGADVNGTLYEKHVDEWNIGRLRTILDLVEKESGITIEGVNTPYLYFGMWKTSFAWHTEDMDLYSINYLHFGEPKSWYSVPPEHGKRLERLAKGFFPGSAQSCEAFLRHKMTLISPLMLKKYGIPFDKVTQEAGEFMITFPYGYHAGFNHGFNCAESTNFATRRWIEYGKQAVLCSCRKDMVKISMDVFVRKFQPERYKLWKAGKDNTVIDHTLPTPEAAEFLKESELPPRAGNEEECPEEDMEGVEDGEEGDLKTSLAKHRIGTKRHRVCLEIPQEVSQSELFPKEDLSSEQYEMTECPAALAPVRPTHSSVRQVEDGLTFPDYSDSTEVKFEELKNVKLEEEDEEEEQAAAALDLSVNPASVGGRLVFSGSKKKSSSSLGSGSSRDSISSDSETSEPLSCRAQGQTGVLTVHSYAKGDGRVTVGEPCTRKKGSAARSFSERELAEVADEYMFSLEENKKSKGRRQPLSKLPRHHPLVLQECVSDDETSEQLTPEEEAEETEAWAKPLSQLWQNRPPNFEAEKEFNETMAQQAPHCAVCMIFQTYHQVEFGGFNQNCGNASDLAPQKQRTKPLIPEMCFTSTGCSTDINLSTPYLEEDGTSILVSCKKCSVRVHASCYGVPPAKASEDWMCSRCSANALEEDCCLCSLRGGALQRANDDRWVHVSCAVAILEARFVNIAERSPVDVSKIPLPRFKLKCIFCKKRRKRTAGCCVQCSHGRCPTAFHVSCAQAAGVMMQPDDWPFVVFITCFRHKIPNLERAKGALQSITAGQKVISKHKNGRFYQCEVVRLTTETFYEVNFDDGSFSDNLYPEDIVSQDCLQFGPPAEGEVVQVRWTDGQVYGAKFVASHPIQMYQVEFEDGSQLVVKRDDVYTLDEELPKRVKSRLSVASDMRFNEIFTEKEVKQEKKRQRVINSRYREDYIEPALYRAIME
L3MBTL1 block = qHTS Assay for the Inhibitors of L3MBTL1. Lethal(3)malignant brain tumor-like protein 1 (Homo sapiens), Q9Y468. Potency, µM (highest dose often 57.1 µM), without a hit: at the top dose activity, negative = inhibition, hits mostly inhibitors. AlphaScreen L3MBTL1–H3K9me1 peptide binding. 0.66% of 230,000 active; further: on the % scale 0 is the no-effect control and ±100 the full control effect; nearly all actives have a fitted effect of over 60% in size
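L3MBTL1 50 nM + b-AHA-H3(1-15)K9me1 75 nM, 30 min RT; compound added, 30 min RT; streptavidin donor/Ni-chelate acceptor beads 10 ug/mL each final, 30 min RT dark; AlphaScreen read.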
GLS inhibitor = qHTS for Inhibitors of Glutaminase (GLS) | Glutaminase kidney isoform, mitochondrial (Homo sapiens), O94925 | GLS enzymatic activity, qHTS titration | Potency, µM (doses to about 45.5 µM), inactives show at the top dose activity change, negative = inhibition, most hits filed as inhibitors | 0.21% of 410,000 active | AID 624170, 2012; further: on the % scale 0 is the no-effect control and ±100 the full control effect
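Glutamate formation by hKGA was monitored fluorometrically using coupled glutamate oxidase, HRP and Amplex Red. Substrate was added as 1 mM L-glutamine solution; incubation was 30 min at RT after an initial read.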
Numbers without * were called inactive; ? = inconclusive; · = no result given; [ ] = dose if it differs, or a comment. The call rests on the fitted dose curve; in most records, active means well fitted curve in the direction sought with a large enough effect; inconclusive means small, poorly fitted or top-dose-only effect, or another doubt; inactive means no such curve, though single readings can be large; an effect the other way counts as inactive or inconclusive. Potency means the concentration at half of the fitted maximal effect.

SMILES	BAZ2B block	G9a block	HP1b binding inh	JMJD2A Tudor	L3MBTL1 block	GLS inhibitor
Cc1ccc2c(C)c(C(=O)N(Cc3ccncc3)CC3CCCO3)oc2c1C (configuration not stated)	-10.0%	·	14.2%	-28.5%	·	0.0%
COC(=O)/C(C#N)=C/c1c(N2CCN(c3ccccc3)CC2)nc2ccccn2c1=O	?	79.4µM*	-20.3%	?	·	8.9%
COc1cc(Nc2nc(-c3ccccc3)c3cc(C)ccc3n2)cc(OC)c1OC	?	39.8µM*	-22.9%	?	-24.0%	-4.6%
O=C1COc2ccc(-c3csc(=Nc4ccc(OC(F)F)cc4)n3CC3CCCO3)cc2N1 (configuration not stated)	?	27.1%[0.501 µM]	-15.1%	?	-20.7%	2.4%
COc1ccc(CNC(=O)c2ccc(-c3nc(CSc4ccccc4)c(C)o3)cc2)c(OC)c1	-19.6%	?	58.5%	-7.9%	·	1.6%
COc1ccc(NC(=O)CCCn2cnc3ccccc3c2=O)cc1	-31.5%	28.2µM*	-13.5%	-20.7%	·	-4.0%
CC(=O)Nc1sc(N/N=C/c2ccc(N(C)C)cc2)nc1-c1ccc(C)cc1	28.2µM*	8.91µM*	?	44.7µM*	-25.5%	7.6%
COc1ccc(CCNC(=O)c2cccc(Nc3nc4ccccc4nc3-n3nc(C)cc3C)c2)cc1OC	?	?	40.5%	12.3%	·	-1.1%
CC(C)OC(=O)c1ccc(NC(=O)c2ccccc2)cc1	10.2%	-8.6%[59 µM]	39.5%	3.4%	10.2%	0.5%
C=C(C)C(=O)Nc1cccc(C2=NOC3(C2)C[C@@H](C(N)=O)N(C(=O)C2(C)CC2)C3)c1 (some centres not stated)	1.58µM*	?	2.51µM*	2.24µM*	·	28.2µM*
Cn1nc(C(=O)NCc2ccc(F)cc2)c2c1-c1ccccc1SC2	10µM*	14.1µM*	?	28.2µM*	·	1.8%
COc1ccc(C(C)=O)cc1COC(=O)CSC(C)C(=O)Nc1cc(C)on1 (configuration not stated)	0.3%	-31.1%	8.9%	-0.7%	-0.1%	4.9%
Cc1ccc([N+](=O)[O-])c(NC(=O)COC(=O)C2CC3CCCC(C2)C3=O)c1C (configuration not stated)	-17.6%	79.4µM*	35.8%	-17.3%	·	6.2%
COc1cc(/C=C/C(=O)Nc2nnc(CC(C)(C)C)s2)cc(OC)c1OC	-11.5%	2.24µM*	?	?	5.9%	10.0%
COC(=O)C(N)Cc1ccc(OC)c([N+](=O)[O-])c1 (configuration not stated)	0.2%	·	21.9%	-9.7%	-1.2%	-11.1%
CCOC(=O)C1CCN(C2=C(NS(=O)(=O)c3ccc(Cl)cc3)C(=O)c3ccccc3C2=O)CC1	8.91µM*	4.47µM*	?	11.2µM*	?	34.0%
O=C1OCC(CO)(CO)N=C1NNc1cc(Cl)ccc1Cl	2.0%	50.1µM*	-10.5%	-18.7%	1.6%	17.6%
CCc1nn(CCCC(=O)N2CCN(c3cccc(C)c3C)CC2)c(=O)c2cc3occc3n12	?	70.8µM*	-15.0%[57 µM]	-34.9%	·	0.3%
Cc1ccn(CCC(=O)O)n1	2.5%	·	33.5%	-12.0%	11.0%	-0.9%
C=Cc1ccc(CSc2nc(-c3ccc(OC)cc3)nc3c2Cc2c(CO)cnc(C)c2O3)cc1	-14.2%	-30.4%[59 µM]	24.7%	-10.3%	·	-2.2%
CN(c1ncnc2onc(-c3cccc(Cl)c3)c12)C1CCCCC1	27.1%	23.4%[59 µM]	74.1%	29.1%	·	2.0%
Cc1ccc(/C=C2\CC(C)CC3=C2NC(=S)NC3c2ccc(C)cc2)cc1 (configuration not stated)	-29.5%	?	-18.4%	?	·	-1.2%
CN(C)C(=O)c1ccc(-c2cc(NCc3cccnc3)ncn2)cc1	·	10.5%[0.501 µM]	·	·	·	·
O=C(NCc1cccnc1)C1CC(c2ccccc2O)=NO1 (configuration not stated)	?	25.1µM*	10.1%	50.1µM*	-0.8%	3.1%
CCCOC(=O)c1ccc(NC(=O)C2C3C=CC(O3)C2C(=O)O)cc1 (configuration not stated)	-28.4%	14.1µM*	51.7%	-18.4%	3.4%	20.4%
SMILES	BAZ2B block	G9a block	HP1b binding inh	JMJD2A Tudor	L3MBTL1 block	GLS inhibitor
Cc1ccc(C(C#N)c2ccc3c(C(F)(F)F)cc(C(F)(F)F)nc3n2)cc1 (configuration not stated)	8.91µM*	11.2µM*	14.1µM*	5.62µM*	?	12.5%
CCc1nnc(SCC(=O)Nc2ccc(Cl)cc2F)c2cc3occc3n12	-37.8%	-26.1%[59 µM]	31.4%	-15.0%	·	-4.4%
O=C(O)C1C2C=CC(O2)C1C(=O)Nc1ccc(S(=O)(=O)Nc2ccccc2)cc1 (configuration not stated)	-4.5%	?	?	79.4µM*	-16.5%	1.9%
N#C/C(=C\c1cccc(F)c1)c1nc(-c2cc3ccccc3oc2=O)cs1	5.2%	6.2%[59 µM]	43.0%	-9.2%	·	11.9%
Cc1cc(C)n(-c2nc3cc(Cl)ccc3nc2N2CCN(c3ccccc3F)CC2)n1	53.9%	102.6%[59 µM]	110.2%	60.4%	·	3.5%
CCN(CC)c1ccc(NC(=O)c2cc(S(=O)(=O)N3CCc4ccccc43)cn2C)c(C)c1	2.2%	-16.5%[59 µM]	47.9%	-7.6%	·	-10.6%
Cc1ccc(-n2ncc(C(=O)N3CCc4ccccc4C3)c2NC(=O)c2ccco2)cc1C	-11.5%	25.1µM*	14.6%	-16.9%	-19.2%	-1.9%
CN(C)CCOc1ccc2ccccc2c1	44.7µM*	11.2µM*	?	10µM*	-6.5%	-9.1%
O=C(NCCc1ccc(Cl)cc1)c1cc(-c2ccccn2)nc2ccccc12	-21.2%	18.2%[59 µM]	-0.6%	22.4µM*	·	3.7%
O=C(CCNc1cccc(F)c1)c1cccc([N+](=O)[O-])c1	35.5µM*	7.08µM*	-38.1%	?	-1.2%	-17.7%
O=C(O)/C=C/C(=O)Nc1ccc(SC(F)(F)F)cc1	-14.1%	?	27.4%	0.0%[57.1 µM]	4.3%	1.0%
O=C(NCc1n[nH]c(=S)n1-c1ccc(F)cc1)c1ccco1	-7.4%	22.4µM*	28.1%	22.4µM*	·	-3.7%
CC1(C)CC(=O)C2=C(C1)O[C@@]1(CCCCN3C(=O)c4ccccc4C3=O)Cc3ccccc3C2O1	-1.1%[22.9 µM]	·	·	·	·	·
COc1cc(C(=O)NCc2nnc(SCC(=O)c3ccccc3)o2)cc(OC)c1OC	-10.0%	39.8µM*	27.7%	12.5%	·	23.9%
COc1ccc(NS(=O)(=O)c2cc3[nH]c(=O)c(=O)[nH]c3cc2C)cc1OC	79.4µM*	-25.6%[59 µM]	39.9%	-5.1%	·	30.2%
Oc1ccccc1Nc1nc(NCc2ccco2)c2ccccc2n1	44.7µM*	50.1µM*	-18.7%	?	-16.5%	15.2%
CCc1nnc(NS(=O)(=O)c2ccc(NC(=S)NC(=O)/C=C/c3ccccc3)cc2)s1	?	?	-28.8%	79.4µM*	3.5%	-22.0%
